From ChEMBL document CHEMBL3988442, “University of Dundee, Small-Polar-MMV Screening Library” (2021) come the findings set out here.

This assay deals with AMP-activated protein kinase, AMPK (Homo sapiens) (UniProt P54646+O43741+P54619+Q9UGJ0+Q9Y478+Q13131+Q9UGI9). In words: AMP-dependent Kinase enzyme assay. An in vitro enzyme assay that detects ADP turnover that is directly proportional to AMPK activity. This uses naive AMPK that is activated during the assay with MK-8722. Particulars: 30 µM. Details: scale not given: direction of the effect not stated beside the values. It is filed as functional.
On to `CC(C)c1ccccc1OCCNC(=O)N1CCC(CC(N)=O)CC1`, for which the Percent Effect was -3.47%.
For `CN(CCc1ccncc1)Cc1c(C2CCCC2)[nH]c2ncccc12`, the Percent Effect was determined as 9.38%.
As for `O=C1CCC2(CCNCC2)CN1Cc1nncn1CCc1ccccc1`, the Percent Effect is 14.9%.
Consider `CC(=O)N1CCC(NC(=O)CN2CCCc3c(F)ccc(C)c32)CC1`, for which the Percent Effect was 3.84%.
For the molecule `CN(CCc1ccccc1)c1cnn(C)c(=O)c1Br`, the Percent Effect is 7.95%.
Next, `CNC(=O)COC(=O)c1cccc(-n2ccc(C(F)(F)F)n2)c1`: 5.41%; `NC(=O)c1ccc(NC2CCOC3(CCCC3)C2)nn1` (stereo not given): 0.506%.
Regarding `Cc1cc(CNC(=O)NCCCC(=O)N2CCc3ccccc32)no1`, the Percent Effect is -2.98%.
As to `CNC(=O)c1ccnc(N2CCCC(COc3cccc(C)c3)C2)c1` (stereo not given), the Percent Effect amounted to 29.8%.
The value for `CN(Cc1cn(C2CCNCC2)nn1)CC1CCCO1` (stereo not given) was 3.31%; that for `Cc1ccc(N2CCCC(N(C)c3nn4cc(C)nc4s3)C2)nn1` (stereo not given) was 33%.
For the molecule `CCc1ccc(CN2CCN(c3ccc(C#N)cc3)C(=O)C2)nc1`, the Percent Effect turned out to be 3.08%.
In the case of `COc1ccc(Oc2cc(CN)ccn2)cc1`, the Percent Effect is -36.1%.
As to `CCc1ccccc1OCCN(C)C(=O)CCN1CCCO1`, the Percent Effect is -7.88%.
On to `CCn1nc(C)c(NC(=O)CN(C)C(C)c2nccs2)c1C` (stereo not given), for which the Percent Effect is -6.11%.
Take `COCCN(CCOC)c1nc2c(s1)c(C)nn2C`: the Percent Effect is 0.796%.
Consider `NCc1ccnc(Oc2ccccc2)c1`, for which the Percent Effect is -5.26%.
Consider `CN(C)C(=O)c1ccc2c(c1)nc(N1CC[C@H](O)C1)n2C`, for which the Percent Effect is 1.76%.
Consider `CCC(C(=O)NC1(CN2CCOCC2)CCCC1)n1cccn1` (stereo not given), for which the Percent Effect worked out at 5.49%.
Next, `CC(O)CN1CCN(Cc2coc(-c3ccccc3Cl)n2)CC1` (stereo not given): -13.3%.
In the case of `COc1ccccc1CNC(=O)C(C)N1CC(n2nc(C)cc2C)C1` (stereo not given), the Percent Effect stood at 3.14%.
Next, `CO[C@H]1C[C@@H](O)C12CCN(C(=O)NCc1ccco1)CC2`: -2.57%; `CS(=O)(=O)CCC(=O)Nc1ccsc1`: -6.46%.
Next, `Cc1nc[nH]c1CN(C)Cc1cnn(-c2ccc(F)cc2)c1`: 10.8%; `O=C(CCCN1CCCCC1)NC(C(=O)O)c1cccc(F)c1` (stereo not given): 14.7%; `Cc1noc(CNc2cc3c(cc2Cl)NC(=O)CO3)n1`: 1.17%.
For the molecule `O=C1CC[C@@H](C(=O)N2CCC(Cn3cc(C4CCCCC4)nn3)CC2)N1`, the Percent Effect stood at 4.87%.
On to `CCC(C)C(=O)N(C)Cc1cc(F)ccc1N1CCC(OC)CC1` (stereo not given), for which the Percent Effect amounted to 8.71%.
`Cc1cc(-c2cnc(N3CCCC(C)C3)nc2C(C)C)on1` (stereo not given): the Percent Effect was 10.4%.
Next, `Cc1cc(C(=O)NCCN2CCCC(C)C2)nn1C(C)(C)C` (stereo not given): -4.71%; `CC(=O)Nc1ccc(Oc2cc(C)nc(C3CCCNC3)c2)cc1` (stereo not given): -6.11%; `Cc1cc(NC(=O)N2CCN(c3cccs3)CC2)ccc1C(N)=O`: 6.86%.
For `c1cc(NCc2ccsc2)cc(-c2nnc[nH]2)c1`, the Percent Effect was 14.3%.
In the case of `COCCC(=O)N1CCCC(CCC(=O)NCc2cccc(OC)c2)C1` (stereo not given), the Percent Effect amounted to 14.2%.
Regarding `Cc1csc(N2CCC(CCN3CCCC3=O)CC2)n1`, the Percent Effect was -12.1%.
In the case of `Cc1nc(CC(C)C)cc(C(=O)N2C[C@@H](CN(C)C)[C@@H](CO)C2)n1`, the Percent Effect is -4.49%.
Next, `CC(C)(C)c1ncc2c(n1)CN(c1cc(NCCO)nc(N)n1)C2`: -194%; `COc1cccc(-c2nc(CNCCc3cccnc3)cs2)c1`: -3.62%; `CSc1ccccc1NC(=O)c1ccc(N2CCOCC2)nn1`: -1.6%.
Consider `O=C(c1cc(C2CC2)nc2onc(-c3ccccc3)c12)N1CC(O)C1`, for which the Percent Effect came out at 2.65%.
